# Experimental data: the supplement of paper PMC8728848
# The entries come from a sample that favours the strongest signals as a whole.
# Legend:
# Assay in all cases: glycan array binding signal (z-score within array); higher = stronger binding
# Settings in all cases: glycan notation: IUPAC condensed, linker removed
# [1] = biological target: Fuc(a1-2)Gal(b1-3)GlcNAc(b1-2)Man(a1-3)[Fuc(a1-2)Gal(b1-3)GlcNAc(b1-2)Man(a1-6)]Man(b1-4)GlcNAc(b1-4)[Fuc(a1-6)]GlcNAc
# In short: (§1)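 Arrays were curated from the Consortium for Functional Glycomics database, 3228 in total, and kept only where the protein sequence was available. Binding is expressed as a within-array Z-score. This score was averaged across arrays of the same protein sequence at different concentrations or buffers and across linkers, and negative values can be read as non-binding.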
# [2] = biological target: Fuc(a1-2)Gal(b1-3)[Fuc(a1-4)]GlcNAc
# In short: as §1
# [3] = biological target: Fuc(a1-2)Gal(b1-3)[Fuc(a1-4)]GlcNAc(b1-2)Man(a1-3)[Fuc(a1-2)Gal(b1-3)[Fuc(a1-4)]GlcNAc(b1-2)Man(a1-6)]Man(b1-4)GlcNAc(b1-4)GlcNAc
# In short: as §1
# [4] = biological target: Fuc(a1-2)Gal(b1-3)[Fuc(a1-4)]GlcNAc(b1-2)Man(a1-6)[Fuc(a1-2)Gal(b1-3)[Fuc(a1-4)]GlcNAc(b1-2)Man(a1-3)]Man(b1-4)GlcNAc(b1-4)[Fuc(a1-6)]GlcNAc
# In short: as §1
# [5] = biological target: Fuc(a1-2)Gal(b1-4)[Fuc(a1-3)]GlcNAc(b1-2)Man(a1-6)[Fuc(a1-2)Gal(b1-4)[Fuc(a1-3)]GlcNAc(b1-2)Man(a1-3)]Man(b1-4)GlcNAc(b1-4)[Fuc(a1-6)]GlcNAc
# In short: as §1
# [6] = biological target: Fuc(a1-2)Gal(b1-4)[Fuc(a1-3)]GlcNAc(b1-3)Gal(b1-4)[Fuc(a1-3)]GlcNAc(b1-3)Gal(b1-4)[Fuc(a1-3)]GlcNAc
# In short: as §1
# [7] = biological target: Fuc(a1-2)Gal(b1-4)[Fuc(a1-3)]GlcNAc(b1-3)GalNAc
# In short: as §1
# Fuc(a1-2)[Gal(a1-3)]Gal = biological target: Fuc(a1-2)[Gal(a1-3)]Gal
# In short: as §1
# [8] = biological target: Fuc(a1-2)[Gal(a1-3)]Gal(b1-4)GlcNAc(b1-2)Man(a1-3)[Fuc(a1-2)[Gal(a1-3)]Gal(b1-4)GlcNAc(b1-2)Man(a1-6)]Man(b1-4)GlcNAc(b1-4)GlcNAc
# In short: as §1
# [9] = biological target: Fuc(a1-2)[GalNAc(a1-4)]Gal(b1-4)GlcNAc
# In short: as §1
# [10] = biological target: Fuc(a1-3)[Gal(b1-4)]GlcNAc(b1-2)Man(a1-3)[Fuc(a1-3)[Gal(b1-4)]GlcNAc(b1-2)Man(a1-6)]Man(b1-4)GlcNAc(b1-4)[Fuc(a1-6)]GlcNAc
# In short: as §1
# [11] = biological target: Fuc(a1-3)[Gal(b1-4)]GlcNAc(b1-3)GalNAc
# In short: as §1
# [12] = biological target: Fuc(a1-3)[Gal3S(b1-4)]GlcNAc
# In short: as §1
# [13] = biological target: Gal(a1-3)Gal(b1-4)[Fuc(a1-3)]GlcNAc(b1-2)Man(a1-3)[Gal(a1-3)Gal(b1-4)[Fuc(a1-3)]GlcNAc(b1-2)Man(a1-6)]Man(b1-4)GlcNAc(b1-4)GlcNAc
# In short: as §1
# Gal(b1-2)Gal = biological target: Gal(b1-2)Gal
# In short: as §1
# [14] = biological target: Gal(b1-3)GalNAc(b1-3)Gal(a1-4)Gal(b1-4)Glc
# In short: as §1
# [15] = biological target: Gal(b1-3)[Fuc(a1-4)]GlcNAc(b1-3)Gal(b1-3)[Fuc(a1-4)]GlcNAc
# In short: as §1
# [16] = biological target: Gal(b1-4)GlcNAc(b1-2)Man(a1-3)[Gal(b1-4)GlcNAc(b1-2)Man(a1-6)]Man(b1-4)GlcNAc(b1-4)GlcNAc
# In short: as §1
# [17] = biological target: Gal(b1-4)GlcNAc(b1-2)Man(a1-3)[GlcNAc(b1-2)Man(a1-6)]Man(b1-4)GlcNAc(b1-4)GlcNAc
# In short: as §1
# [18] = biological target: Gal(b1-4)GlcNAc(b1-2)Man(a1-3)[Man(a1-6)]Man(b1-4)GlcNAc(b1-4)GlcNAc
# In short: as §1
# Gal3S6S(b1-4)GlcNAc = biological target: Gal3S6S(b1-4)GlcNAc
# In short: as §1
# Gal6P(b1-4)GlcNAc = biological target: Gal6P(b1-4)GlcNAc
# In short: as §1
# GalNAc(a1-3)Gal = biological target: GalNAc(a1-3)Gal
# In short: as §1
# GalNAc(b1-3)Gal = biological target: GalNAc(b1-3)Gal
# In short: as §1
# GalNAc(b1-4)Gal(b1-4)Glc = biological target: GalNAc(b1-4)Gal(b1-4)Glc
# In short: as §1
# [19] = biological target: Glc(a1-4)Glc(a1-4)Glc(a1-4)Glc
# In short: as §1
# [20] = biological target: GlcNAc(a1-4)Gal(b1-4)GalNAc
# In short: as §1
# GlcNAc(b1-3)Gal = biological target: GlcNAc(b1-3)Gal
# In short: as §1
# [21] = biological target: GlcNAc(b1-3)[GlcNAc(b1-4)][GlcNAc(b1-6)]GlcNAc
# In short: as §1
# Kdn(a2-6)Gal(b1-4)GlcNAc = biological target: Kdn(a2-6)Gal(b1-4)GlcNAc
# In short: as §1
# Man(a1-2)Man(a1-3)Man = biological target: Man(a1-2)Man(a1-3)Man
# In short: as §1
# [22] = biological target: Neu5Ac(a2-3)Gal(b1-3)GalNAc(b1-4)[Neu5Ac(a2-3)]Gal(b1-4)Glc
# In short: as §1
# [23] = biological target: Neu5Ac(a2-3)Gal(b1-3)[Fuc(a1-4)]GlcNAc
# In short: as §1
# [24] = biological target: Neu5Ac(a2-3)Gal(b1-3)[Neu5Ac(a2-3)Gal(b1-4)]GlcNAc
# In short: as §1
# [25] = biological target: Neu5Ac(a2-3)Gal(b1-4)GlcNAc
# In short: as §1
# [26] = biological target: Neu5Ac(a2-3)Gal(b1-4)GlcNAc(b1-2)Man(a1-3)[GlcNAc(b1-2)Man(b1-4)GlcNAc(b1-2)Man(a1-6)]Man(b1-4)GlcNAc(b1-4)GlcNAc
# In short: as §1
# [27] = biological target: Neu5Ac(a2-3)Gal(b1-4)[Fuc(a1-3)]GlcNAc6S
# In short: as §1
# [28] = biological target: Neu5Ac(a2-3)Gal6S(b1-4)GlcNAc
# In short: as §1
# [29] = biological target: Neu5Ac(a2-3)[GalNAc(b1-4)]Gal(b1-4)GlcNAc(b1-3)GalNAc
# In short: as §1
# Neu5Ac(a2-6)Gal(b1-4)Glc = biological target: Neu5Ac(a2-6)Gal(b1-4)Glc
# In short: as §1
# [30] = biological target: Neu5Ac(a2-6)Gal(b1-4)GlcNAc(b1-2)Man(a1-3)[GlcNAc(b1-2)Man(a1-6)]Man(b1-4)GlcNAc(b1-4)GlcNAc
# In short: as §1
# [31] = biological target: Neu5Ac(a2-6)Gal(b1-4)GlcNAc(b1-3)Gal(b1-4)GlcNAc(b1-3)Gal(b1-4)GlcNAc
# In short: as §1
# [32] = biological target: Neu5Ac(a2-6)GlcNAc(b1-4)GlcNAc
# In short: as §1
# [33] = biological target: Neu5Ac(a2-8)Neu5Ac(a2-8)Neu5Ac
# In short: as §1
# Neu5Ac(b2-6)GalNAc = biological target: Neu5Ac(b2-6)GalNAc
# In short: as §1
# [34] = biological target: Neu5Gc(b2-6)Gal(b1-4)GlcNAc
# In short: as §1
binder,measurement,setting,value
"Strep tagII-anxA1 (Homo sapiens), P04083 (protein) MAMVSEFLKQAWFIENEEQEYVQTVKSSKGGPGSAVSPYPTFNPSSDVAALHKAIMVKGVDEATIIDILTKRNNAQRQQIKAAYLQETGKPLDETLKKALTGHLEEVVLALLKTPAQFDADELRAAMKGLGTDEDTLIEILASRTNKEIRDINRVYREELKRDLAKDITSDTSGDFRNALLSLAKGDRSEDFGVNEDLADSDARALYEAGERRKGTDVNVFNTILTTRSYPQLRRVFQKYTKYSKHDMNKVLDLELKGDIEKCLTAIVKCATSKPAFFAEKLHQAMKGVGTRHKALIRIMVSRSEIDMNDIKAFYQKMYGISLCQAILDETKGDYEKILVALCGGN",glycan array binding signal (z-score),[1],0.314
same,glycan array binding signal (z-score),[2],5.05
same,glycan array binding signal (z-score),[3],10.7
same,glycan array binding signal (z-score),[4],3.12
same,glycan array binding signal (z-score),[5],3.12
same,glycan array binding signal (z-score),[6],0.054
same,glycan array binding signal (z-score),[7],-0.317
same,glycan array binding signal (z-score),Fuc(a1-2)[Gal(a1-3)]Gal,-0.612
same,glycan array binding signal (z-score),[8],1.69
same,glycan array binding signal (z-score),[9],-0.304
same,glycan array binding signal (z-score),[10],2.81
same,glycan array binding signal (z-score),[11],-0.209
same,glycan array binding signal (z-score),[12],0.479
same,glycan array binding signal (z-score),[13],3.62
same,glycan array binding signal (z-score),Gal(b1-2)Gal,-0.402
same,glycan array binding signal (z-score),[14],-0.44
same,glycan array binding signal (z-score),[15],-0.366
same,glycan array binding signal (z-score),[16],-0.682
same,glycan array binding signal (z-score),[17],-0.567
same,glycan array binding signal (z-score),[18],1.08
same,glycan array binding signal (z-score),Gal3S6S(b1-4)GlcNAc,0.386
same,glycan array binding signal (z-score),Gal6P(b1-4)GlcNAc,-0.017
same,glycan array binding signal (z-score),GalNAc(a1-3)Gal,0.67
same,glycan array binding signal (z-score),GalNAc(b1-3)Gal,-0.664
same,glycan array binding signal (z-score),GalNAc(b1-4)Gal(b1-4)Glc,1.79
same,glycan array binding signal (z-score),[19],3.56
same,glycan array binding signal (z-score),[20],2.68
same,glycan array binding signal (z-score),GlcNAc(b1-3)Gal,-0.607
same,glycan array binding signal (z-score),[21],2.8
same,glycan array binding signal (z-score),Kdn(a2-6)Gal(b1-4)GlcNAc,-0.606
same,glycan array binding signal (z-score),Man(a1-2)Man(a1-3)Man,-0.123
same,glycan array binding signal (z-score),[22],-0.502
same,glycan array binding signal (z-score),[23],-0.529
same,glycan array binding signal (z-score),[24],-0.763
same,glycan array binding signal (z-score),[25],-0.209
same,glycan array binding signal (z-score),[26],-0.74
same,glycan array binding signal (z-score),[27],-0.736
same,glycan array binding signal (z-score),[28],-0.312
same,glycan array binding signal (z-score),[29],-0.294
same,glycan array binding signal (z-score),Neu5Ac(a2-6)Gal(b1-4)Glc,0.446
same,glycan array binding signal (z-score),[30],-0.496
same,glycan array binding signal (z-score),[31],0.122
same,glycan array binding signal (z-score),[32],-0.032
same,glycan array binding signal (z-score),[33],-0.49
same,glycan array binding signal (z-score),Neu5Ac(b2-6)GalNAc,-0.503
same,glycan array binding signal (z-score),[34],-0.654
